Laboratory results from the supplement of paper PMC11732987, “Enantioselective OTUD7B fragment discovery through chemoproteomics screening and high-throughput optimisation” (Communications Chemistry, 2025).

Columns and labels:
Experiment in all cases: log2 ratio of Biotin-Ahx-Ub-VS probe labelling (fragment/DMSO); higher = less target engagement (more negative = stronger competition), active = hit call of the paper (q ≤ 0.05, log2 ratio ≤ -1)
Conditions in all cases: compound concentration: 200 uM; treatment time: 3 h
USP19 = target: T1, USP19 (UniProt O94966)
T1 sequence (whole entry): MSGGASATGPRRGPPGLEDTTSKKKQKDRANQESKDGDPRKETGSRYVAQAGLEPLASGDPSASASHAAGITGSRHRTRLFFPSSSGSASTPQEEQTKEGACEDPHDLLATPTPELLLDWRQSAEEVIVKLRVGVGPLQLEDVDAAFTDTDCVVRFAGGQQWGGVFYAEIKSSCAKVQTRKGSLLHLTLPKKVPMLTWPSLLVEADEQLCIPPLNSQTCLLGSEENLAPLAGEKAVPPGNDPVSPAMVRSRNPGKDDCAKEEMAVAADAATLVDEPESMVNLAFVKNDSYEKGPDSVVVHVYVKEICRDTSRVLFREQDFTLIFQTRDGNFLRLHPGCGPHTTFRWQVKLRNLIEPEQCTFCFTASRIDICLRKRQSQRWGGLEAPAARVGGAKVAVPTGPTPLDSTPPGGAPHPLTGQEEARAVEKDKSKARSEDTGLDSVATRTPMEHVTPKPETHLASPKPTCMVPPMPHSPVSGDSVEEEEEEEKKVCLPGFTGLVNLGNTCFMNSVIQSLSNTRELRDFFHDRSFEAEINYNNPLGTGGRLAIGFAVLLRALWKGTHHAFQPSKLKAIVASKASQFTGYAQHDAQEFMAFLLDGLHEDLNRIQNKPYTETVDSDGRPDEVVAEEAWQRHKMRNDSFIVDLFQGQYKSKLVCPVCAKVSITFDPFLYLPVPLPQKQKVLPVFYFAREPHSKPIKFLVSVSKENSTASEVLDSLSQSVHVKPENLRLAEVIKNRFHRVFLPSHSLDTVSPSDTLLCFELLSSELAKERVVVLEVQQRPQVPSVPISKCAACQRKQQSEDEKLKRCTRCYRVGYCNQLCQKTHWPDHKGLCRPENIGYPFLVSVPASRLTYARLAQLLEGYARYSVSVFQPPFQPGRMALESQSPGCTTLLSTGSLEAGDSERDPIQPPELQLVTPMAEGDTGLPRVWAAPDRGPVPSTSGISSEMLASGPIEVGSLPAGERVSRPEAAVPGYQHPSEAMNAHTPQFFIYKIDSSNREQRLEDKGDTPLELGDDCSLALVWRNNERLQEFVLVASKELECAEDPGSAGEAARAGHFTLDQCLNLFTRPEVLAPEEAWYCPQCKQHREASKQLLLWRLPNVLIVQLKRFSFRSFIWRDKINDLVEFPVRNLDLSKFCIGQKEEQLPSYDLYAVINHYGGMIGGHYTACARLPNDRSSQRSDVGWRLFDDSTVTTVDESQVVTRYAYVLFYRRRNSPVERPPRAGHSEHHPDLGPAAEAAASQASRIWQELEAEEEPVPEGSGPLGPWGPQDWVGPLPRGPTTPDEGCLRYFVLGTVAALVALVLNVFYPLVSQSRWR
Summary of the method: (§1)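 The table lists average log2 ratios of fragment over vehicle, from an unpaired t-test on global-median-normalised Spectronaut label-free quantities. Proteins with ≥2 unique peptides were used. Samples were HEK293T lysate (495 µg) treated in triplicate with fragment at 200 µM or vehicle for 3 h, then with Biotin-Ahx-Ub-VS (0.5 µM final) for 1 h, with labelled DUBs NeutrAvidin-enriched and run by diaPASEF LC-MS/MS.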

USP24 = USP24 (UniProt Q9UPU5)
USP24, sequence (Q9UPU5 whole entry): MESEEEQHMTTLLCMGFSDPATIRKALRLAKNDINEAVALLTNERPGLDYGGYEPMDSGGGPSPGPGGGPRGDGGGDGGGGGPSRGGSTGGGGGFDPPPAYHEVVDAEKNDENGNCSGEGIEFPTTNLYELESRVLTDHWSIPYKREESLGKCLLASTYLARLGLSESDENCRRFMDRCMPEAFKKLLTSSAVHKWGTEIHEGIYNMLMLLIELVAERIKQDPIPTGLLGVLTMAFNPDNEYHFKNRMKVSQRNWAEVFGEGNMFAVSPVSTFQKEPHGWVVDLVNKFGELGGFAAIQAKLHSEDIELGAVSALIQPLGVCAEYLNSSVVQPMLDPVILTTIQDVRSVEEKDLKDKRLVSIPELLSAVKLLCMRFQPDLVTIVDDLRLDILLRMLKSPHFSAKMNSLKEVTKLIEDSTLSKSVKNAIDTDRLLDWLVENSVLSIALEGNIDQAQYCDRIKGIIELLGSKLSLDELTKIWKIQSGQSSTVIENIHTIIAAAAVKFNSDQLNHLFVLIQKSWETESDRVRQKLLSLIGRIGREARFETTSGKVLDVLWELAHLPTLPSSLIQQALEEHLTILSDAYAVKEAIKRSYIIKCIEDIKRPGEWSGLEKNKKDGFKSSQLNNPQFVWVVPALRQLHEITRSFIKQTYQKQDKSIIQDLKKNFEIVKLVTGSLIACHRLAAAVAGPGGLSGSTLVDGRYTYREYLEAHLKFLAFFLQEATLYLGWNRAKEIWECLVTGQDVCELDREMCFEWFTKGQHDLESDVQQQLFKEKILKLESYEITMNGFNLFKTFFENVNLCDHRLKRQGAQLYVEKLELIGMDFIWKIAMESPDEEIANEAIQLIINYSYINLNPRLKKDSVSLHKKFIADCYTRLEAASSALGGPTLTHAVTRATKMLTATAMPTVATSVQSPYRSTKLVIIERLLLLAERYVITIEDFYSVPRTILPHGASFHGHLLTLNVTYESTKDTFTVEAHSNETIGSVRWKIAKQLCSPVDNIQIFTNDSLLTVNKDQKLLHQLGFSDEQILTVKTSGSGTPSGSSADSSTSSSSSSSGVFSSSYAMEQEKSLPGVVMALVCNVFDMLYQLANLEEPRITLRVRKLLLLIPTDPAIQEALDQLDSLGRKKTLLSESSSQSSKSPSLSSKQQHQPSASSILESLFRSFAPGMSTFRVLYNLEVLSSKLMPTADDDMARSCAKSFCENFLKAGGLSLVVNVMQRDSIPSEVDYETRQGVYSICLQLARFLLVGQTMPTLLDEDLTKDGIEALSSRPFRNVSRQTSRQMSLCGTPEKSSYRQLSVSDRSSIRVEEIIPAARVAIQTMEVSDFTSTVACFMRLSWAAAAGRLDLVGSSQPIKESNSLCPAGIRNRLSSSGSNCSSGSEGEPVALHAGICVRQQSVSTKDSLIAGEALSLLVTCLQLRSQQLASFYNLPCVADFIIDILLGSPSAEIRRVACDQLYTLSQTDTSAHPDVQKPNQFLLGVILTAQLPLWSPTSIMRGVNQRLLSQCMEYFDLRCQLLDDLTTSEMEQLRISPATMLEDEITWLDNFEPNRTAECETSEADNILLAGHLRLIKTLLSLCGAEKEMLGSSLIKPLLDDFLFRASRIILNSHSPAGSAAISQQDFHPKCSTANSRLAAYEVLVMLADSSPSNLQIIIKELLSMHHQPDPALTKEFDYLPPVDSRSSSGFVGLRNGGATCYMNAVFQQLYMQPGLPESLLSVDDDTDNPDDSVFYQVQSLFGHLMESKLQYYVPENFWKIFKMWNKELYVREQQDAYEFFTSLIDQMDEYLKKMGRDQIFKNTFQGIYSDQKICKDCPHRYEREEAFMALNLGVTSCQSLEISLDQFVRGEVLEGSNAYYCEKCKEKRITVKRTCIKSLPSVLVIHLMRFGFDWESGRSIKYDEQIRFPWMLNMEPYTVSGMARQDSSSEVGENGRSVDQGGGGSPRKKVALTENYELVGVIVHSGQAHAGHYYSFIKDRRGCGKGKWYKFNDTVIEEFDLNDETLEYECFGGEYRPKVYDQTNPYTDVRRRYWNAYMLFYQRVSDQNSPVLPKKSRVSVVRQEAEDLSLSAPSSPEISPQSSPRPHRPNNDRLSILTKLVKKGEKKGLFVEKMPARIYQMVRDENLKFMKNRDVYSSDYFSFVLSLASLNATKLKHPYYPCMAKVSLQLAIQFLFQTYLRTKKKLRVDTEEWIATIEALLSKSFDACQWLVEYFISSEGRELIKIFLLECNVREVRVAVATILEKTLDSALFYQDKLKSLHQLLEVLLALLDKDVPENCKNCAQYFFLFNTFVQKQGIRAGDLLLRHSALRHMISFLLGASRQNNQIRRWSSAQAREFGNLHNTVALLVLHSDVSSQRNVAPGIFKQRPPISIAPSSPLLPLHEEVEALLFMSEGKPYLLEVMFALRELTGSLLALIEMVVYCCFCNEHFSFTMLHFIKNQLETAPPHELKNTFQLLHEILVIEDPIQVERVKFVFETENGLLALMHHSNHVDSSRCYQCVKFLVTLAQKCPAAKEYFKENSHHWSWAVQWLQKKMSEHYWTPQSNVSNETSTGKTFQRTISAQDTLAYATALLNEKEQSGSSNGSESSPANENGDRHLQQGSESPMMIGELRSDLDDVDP
Summary of the method: as §1

USP25 = target: T2, USP25 (UniProt Q9UHP3)
T2 sequence (whole entry): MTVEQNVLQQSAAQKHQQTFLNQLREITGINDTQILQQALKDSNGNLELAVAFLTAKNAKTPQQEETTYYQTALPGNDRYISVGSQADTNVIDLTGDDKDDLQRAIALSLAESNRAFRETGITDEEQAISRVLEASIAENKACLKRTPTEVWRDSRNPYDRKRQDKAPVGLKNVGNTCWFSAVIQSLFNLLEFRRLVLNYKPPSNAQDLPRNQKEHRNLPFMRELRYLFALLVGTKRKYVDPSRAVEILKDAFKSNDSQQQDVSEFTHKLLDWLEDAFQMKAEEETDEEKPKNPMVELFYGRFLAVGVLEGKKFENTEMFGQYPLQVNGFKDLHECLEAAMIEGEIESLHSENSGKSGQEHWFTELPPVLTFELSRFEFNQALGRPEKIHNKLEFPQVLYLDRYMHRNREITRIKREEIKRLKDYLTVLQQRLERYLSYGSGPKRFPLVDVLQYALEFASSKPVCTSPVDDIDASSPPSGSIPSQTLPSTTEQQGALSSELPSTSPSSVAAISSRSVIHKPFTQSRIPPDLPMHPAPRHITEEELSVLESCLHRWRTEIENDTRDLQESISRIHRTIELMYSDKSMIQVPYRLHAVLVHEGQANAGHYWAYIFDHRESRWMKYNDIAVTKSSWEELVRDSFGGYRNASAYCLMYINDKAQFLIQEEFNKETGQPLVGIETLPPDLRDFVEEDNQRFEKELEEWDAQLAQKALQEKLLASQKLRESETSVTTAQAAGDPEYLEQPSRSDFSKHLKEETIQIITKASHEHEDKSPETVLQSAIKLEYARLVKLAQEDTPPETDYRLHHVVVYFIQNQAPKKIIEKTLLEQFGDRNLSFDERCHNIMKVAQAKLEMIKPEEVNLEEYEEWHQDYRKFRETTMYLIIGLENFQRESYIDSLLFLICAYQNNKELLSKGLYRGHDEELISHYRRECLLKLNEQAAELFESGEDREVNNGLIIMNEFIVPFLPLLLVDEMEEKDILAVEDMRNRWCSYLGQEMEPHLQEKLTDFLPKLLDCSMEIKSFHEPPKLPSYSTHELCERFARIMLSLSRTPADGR
Summary of the method: as §1

USP28 = target: T3, USP28 (UniProt Q96RU2)
T3 sequence (whole entry): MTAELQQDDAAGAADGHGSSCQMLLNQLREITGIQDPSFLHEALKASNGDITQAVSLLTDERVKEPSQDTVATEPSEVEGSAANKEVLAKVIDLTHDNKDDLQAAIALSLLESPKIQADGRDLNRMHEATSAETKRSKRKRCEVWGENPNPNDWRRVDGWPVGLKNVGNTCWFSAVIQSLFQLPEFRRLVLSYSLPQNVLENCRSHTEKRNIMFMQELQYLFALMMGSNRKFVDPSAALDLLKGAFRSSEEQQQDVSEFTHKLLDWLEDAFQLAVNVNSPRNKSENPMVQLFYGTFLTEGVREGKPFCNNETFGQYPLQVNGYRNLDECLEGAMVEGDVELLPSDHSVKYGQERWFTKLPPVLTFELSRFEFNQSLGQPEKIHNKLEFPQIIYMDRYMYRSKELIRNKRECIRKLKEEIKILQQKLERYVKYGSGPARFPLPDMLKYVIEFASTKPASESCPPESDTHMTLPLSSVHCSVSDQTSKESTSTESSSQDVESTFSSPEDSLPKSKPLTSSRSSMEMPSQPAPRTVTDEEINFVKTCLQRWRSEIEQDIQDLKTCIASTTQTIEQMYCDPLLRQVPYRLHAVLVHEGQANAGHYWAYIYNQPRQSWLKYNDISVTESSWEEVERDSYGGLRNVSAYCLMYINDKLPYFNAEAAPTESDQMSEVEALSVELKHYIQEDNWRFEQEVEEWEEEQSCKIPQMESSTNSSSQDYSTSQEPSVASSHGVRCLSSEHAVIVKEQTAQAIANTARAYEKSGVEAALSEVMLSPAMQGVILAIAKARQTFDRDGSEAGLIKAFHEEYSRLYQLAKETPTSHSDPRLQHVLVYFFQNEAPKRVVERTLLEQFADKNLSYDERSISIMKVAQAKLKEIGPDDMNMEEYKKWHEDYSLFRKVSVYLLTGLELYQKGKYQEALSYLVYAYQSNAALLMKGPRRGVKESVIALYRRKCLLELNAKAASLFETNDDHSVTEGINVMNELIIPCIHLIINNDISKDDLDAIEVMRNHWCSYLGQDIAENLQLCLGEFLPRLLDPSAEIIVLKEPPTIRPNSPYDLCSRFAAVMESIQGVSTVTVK
Summary of the method: as §1

Measured: log2 ratio of Biotin-Ahx-Ub-VS probe labelling

Cc1ccn2cc(CNC(=O)CCl)nc2c1.Cl
inactive: USP19 -0.148 | USP24 -0.106 | USP25 -0.398 | USP28 -0.272
